Source: PubChem BioAssay (NCI)
About 83,000 compounds went through this panel and 20% of them were active in at least one assay; those are over-represented in the sample as a whole.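 Results are percent growth after 48 hours of single-concentration exposure. 100 means growth as in untreated cells, lower positive values show inhibition; negative values down to -100 show cell death.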 The source made the active and inactive calls. How the source made its calls: active means growth percent below 10; inactive means the rest.

System: MDA-MB-468 breast
Assay: NCI-60 one-dose screen, 48 h (100 = growth as untreated, 0 = no growth, -100 = all killed)
Conditions: 10 µM unless noted

Row | Compound | growth
1 | COc1ccc(NP2(=O)OCC(C)(N)CO2)cc1 (stereo not given) | 105% (inactive)
2 | CC/C(Cc1ccccc1)=C(\c1ccc(OCCN2CCCC2)cc1)c1ccc(OC(=O)NCc2ccccc2)cc1 | 14.8% (inactive)
3 | C[C@]12CCc3sc(Nc4ccc(OC(F)(F)F)cc4)nc3C1=CC[C@@H]1[C@@H]2CC[C@]2(C)C(=O)CC[C@@H]12 | 69.1% (inactive)
4 | CCOC(=O)[C@@H](C)C[C@H](Cc1ccccc1)NC(=O)c1csc([C@@H](C[C@H](C(C)C)N(C)C(=O)[C@H](CC)NC(=O)[C@H]2CCCCN2C)OC(C)=O)n1 | 32.5% (inactive)
5 | C[CH2][Pb]([CH2]C)([CH2]C)[O]C(=O)c1ccc(N)cc1 | -11.9% (active)
6 | O=C1C2C(C(=O)[N]1[Hg][c]1ccccc1)C1(Cl)C(Cl)=C(Cl)C2(Cl)C1(Cl)Cl (stereo not given) | -72.7% (active)
7 | CC(C)COC(C[N+](=O)[O-])C(Cl)(Cl)Cl (stereo not given) | 112% (inactive)
8 | CC(C)=CC1C(C(=O)OCc2cccc(Oc3ccccc3)c2)C1(C)C (stereo not given) | 100% (inactive)
9 | CCCCCCCCCCCC1CCCC(C)N1 (stereo not given) | 73.3% (inactive)
10 | COc1cc(/C=C\[N+](=O)[O-])ccc1OCc1ccccc1 | 6.8% (active)
11 | O=C1NC(=O)C(Cc2ccccc2)(Cc2ccccc2)C(=O)N1 | 113% (inactive)
12 | CCOC(=O)C(Cc1ccc(N(CCCl)CCCl)cc1)NC(=O)C(CC(C)C)NC(C)=O (stereo not given) | -45.6% (active)
13 | COC(=O)[C@@H](C)C[C@H](Cc1ccc2ccccc2c1)NC(=O)c1csc([C@@H](C[C@H](C(C)C)N(C)C(=O)[C@@H](NC(=O)[C@H]2CCCCN2C)C(C)C)OC(C)=O)n1 | 67% (inactive)
14 | C=CCCCCCCCCC(=O)[O-].C=CCCCCCCCCC(=O)[O-].[Zn+2] | 115% (inactive)
15 | N#CCc1ccc(CC#N)cc1 | 100% (inactive)
16 | C[C@@]12CC=C3c4nc(Nc5cccc(O)c5)sc4CC[C@]3(C)[C@H]1CC[C@]1(C)C(=O)CC[C@@H]21 | 32.2% (inactive)
17 | CC(=O)O[C@H]1C(=O)[C@@]2(C)[C@H]([C@H](OC(=O)c3ccccc3)[C@]3(O)C[C@H](OC(=O)[C@H](OC(=O)OC[C@H]4COC(C)(C)O4)[C@@H](NC(=O)c4ccccc4)c4ccccc4)C(C)=C1C3(C)C)[C@]1(OC(C)=O)CO[C@@H]1C[C@@H]2O | -16.3% (active)
18 | Nc1ccc(-c2nc3cc(F)ccc3[se]2)cc1F | -21% (active)

Row | Compound | growth
19 | COc1ccn(C)c(=O)c1C#N | 102% (inactive)
20 | C[C@]12CCc3nc(-c4ccc(O)c(O)c4)sc3C1=CC[C@@H]1[C@@H]2CC[C@]2(C)C(=O)CC[C@@H]12 | 80.1% (inactive)
21 | CO[C@@H]([CH2][Hg][S]C#N)[C@@H]([CH2][Hg][S]C#N)OC | 98.3% (inactive)
22 | COC(=O)[C@H](C[C@H](Cc1ccccc1)NC(=O)c1csc([C@@H](C[C@H](C(C)C)N(C)C(=O)[C@@H](NC(=O)[C@H]2CCCCN2C)C(C)C)OC(C)=O)n1)NC(=O)OCc1ccccc1 | 0.51% [8.5 µM] (active)
23 | COC(=O)[C@@H](C)C[C@H](Cc1ccccc1)NC(=O)c1csc(CC[C@H](C(C)C)N(C)C(=O)[C@@H](NC(=O)[C@H]2CCCCN2C)C(C)C)n1 | 8.45% (active)
24 | CC(=O)Oc1ccccc1C(=O)NCCC[Se]C#N | 19% (inactive)
25 | O=C(Nc1ccncc1F)c1cn(CC2CC2)c2ccccc12 | 107% (inactive)
26 | CCOC(=O)[C@@H](C)C[C@H](Cc1ccccc1)NC(=O)c1nc([C@@H](C[C@H](C(C)C)N(C)C(=O)[C@@H](NC(=O)[C@H]2CCCCN2C)C(C)C)OC(C)=O)sc1CCOCc1ccccc1 | -48.6% (active)
27 | CC(C)CCC1(CCCl)C(=O)NC(=O)NC1=O | 90.1% (inactive)
28 | COc1ccc(OC)c(/C=C/[N+](=O)[O-])c1 | -59.3% (active)
29 | O=C(O)CNC(=O)C(Cl)(Cl)Cl | 98.8% (inactive)
30 | CNC(=O)Oc1ccc(N(C)C)cc1C(C)C | 74.8% (inactive)
31 | COc1cc2ncnc(Nc3ccc(F)c(Cl)c3)c2cc1OCC(=O)N1CCN(C)CC1 | -32.4% (active)
32 | CN1[C@@H](CC(=O)c2ccccc2)CCC[C@H]1CC(=O)c1ccccc1 | 101% (inactive)
33 | COc1cc(/C=C/[N+](=O)[O-])cc(OC)c1 | -61.2% (active)
34 | O=C1Nc2ccccc2C2c3cccn3-c3ccccc3CN12 (stereo not given) | 30.5% (inactive)
35 | N[C@@H](CCC(=O)CCl)C(=O)O | 102% [20 µM] (inactive)
